# Columns and labels:
# Assay in all cases: SPOT peptide array binding signal intensity (averaged, normalized) (arbitrary units (background-subtracted, floor 0; scale differs between SH3 domains)); higher = stronger binding of the SH3 domain to the peptide
# SpBzz1-D2 = target: SpBzz1-D2
# Procedure: (§1)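 GST-tagged SH3 domains from S. cerevisiae (Sc), A. gossypii (Ag), C. albicans (Ca) and S. pombe (Sp) were incubated at 10 ug/ml overnight at 4 C on cellulose SPOT membranes carrying 292 synthetic 15-mer peptides mined from the S. cerevisiae proteome (cysteines replaced by serines). Binding was detected with anti-GST antibody, HRP secondary and chemiluminescence, quantified with Genespotter, and reported as normalized spot intensities averaged over biological replicates.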
# SpCyk3 = target: SpCyk3
# Procedure: as §1
# SpHof1 = target: SpHof1
# Procedure: as §1
# SpHof1-2 = target: SpHof1-2
# Procedure: as §1
# SpHof1-3 = target: SpHof1-3
# Procedure: as §1
# SpHse1 = target: SpHse1
# Procedure: as §1
# SpLsb1 = target: SpLsb1
# Procedure: as §1
# SpLsb4 = target: SpLsb4
# Procedure: as §1
# SpMyo1 = target: SpMyo1
# Procedure: as §1
# SpNbp2 = target: SpNbp2
# Procedure: as §1
# SpPex13 = target: SpPex13
# Procedure: as §1
# SpRvs167 = target: SpRvs167
# Procedure: as §1
# SpSla1-D1-D2 = target: SpSla1-D1-D2
# Procedure: as §1
# SpSla1-D3 = target: SpSla1-D3
# Procedure: as §1
# AgAbp1 = target: AgAbp1
# Procedure: as §1
# AgBbc1 = target: AgBbc1
# Procedure: as §1
# AgBem1-D1 = target: AgBem1-D1
# Procedure: as §1
# AgBzz1-D1 = target: AgBzz1-D1
# Procedure: as §1
# AgBzz1-D2 = target: AgBzz1-D2
# Procedure: as §1
# AgCyk3 = target: AgCyk3
# Procedure: as §1
# AgFus1 = target: AgFus1
# Procedure: as §1
# AgHof1 = target: AgHof1
# Procedure: as §1
# AgHse1 = target: AgHse1
# Procedure: as §1
# AgLsb1 = target: AgLsb1
# Procedure: as §1
# AgLsb4 = target: AgLsb4
# Procedure: as §1
# AgMyo5 = target: AgMyo5
# Procedure: as §1
# AgNbp2 = target: AgNbp2
# Procedure: as §1
# AgRvs167 = target: AgRvs167
# Procedure: as §1
# AgSho1 = target: AgSho1
# Procedure: as §1
# AgSla1-D1-D2 = target: AgSla1-D1-D2
# Procedure: as §1
# AgSla1-D3 = target: AgSla1-D3
# Procedure: as §1
# CaAbp1-D1 = target: CaAbp1-D1
# Procedure: as §1
# CaAbp1-D2 = target: CaAbp1-D2
# Procedure: as §1
# CaBbc1 = target: CaBbc1
# Procedure: as §1
# CaBem1-D1 = target: CaBem1-D1
# Procedure: as §1
# CaBzz1-D1 = target: CaBzz1-D1
# Procedure: as §1
# CaBzz1-D2 = target: CaBzz1-D2
# Procedure: as §1
# CaCyk3 = target: CaCyk3
# Procedure: as §1
# CaFus1 = target: CaFus1
# Procedure: as §1
# CaHof1 = target: CaHof1
# Procedure: as §1
# CaHse1 = target: CaHse1
# Procedure: as §1
# CaLsb1 = target: CaLsb1
# Procedure: as §1
# CaLsb4 = target: CaLsb4
# Procedure: as §1
# CaMyo5 = target: CaMyo5
# Procedure: as §1
# CaNbp2 = target: CaNbp2
# Procedure: as §1
# CaRvs167 = target: CaRvs167
# Procedure: as §1
# CaRvs167-3 = target: CaRvs167-3
# Procedure: as §1
# CaSho1 = target: CaSho1
# Procedure: as §1
# CaSla1-D1-D2 = target: CaSla1-D1-D2
# Procedure: as §1
# CaSla1-D3 = target: CaSla1-D3
# Procedure: as §1
# ScAbp1 = target: ScAbp1
# Procedure: as §1
# ScBbc1 = target: ScBbc1
# Procedure: as §1
# ScBem1-D1 = target: ScBem1-D1
# Procedure: as §1
# ScBzz1-D1 = target: ScBzz1-D1
# Procedure: as §1
# ScBzz1-D2 = target: ScBzz1-D2
# Procedure: as §1
# ScCyk3 = target: ScCyk3
# Procedure: as §1
# ScFus1 = target: ScFus1
# Procedure: as §1
# ScHof1 = target: ScHof1
# Procedure: as §1
# ScHse1 = target: ScHse1
# Procedure: as §1
# ScLsb1 = target: ScLsb1
# Procedure: as §1
# ScLsb2 = target: ScLsb2
# Procedure: as §1
# ScLsb3 = target: ScLsb3
# Procedure: as §1
# ScLsb4 = target: ScLsb4
# Procedure: as §1
# ScMyo3 = target: ScMyo3
# Procedure: as §1
# ScMyo5 = target: ScMyo5
# Procedure: as §1
# ScNbp2 = target: ScNbp2
# Procedure: as §1
# ScPex13 = target: ScPex13
# Procedure: as §1
# ScRvs167 = target: ScRvs167
# Procedure: as §1
# ScSho1 = target: ScSho1
# Procedure: as §1
# ScSla1-D1-D2 = target: ScSla1-D1-D2
# Procedure: as §1
# ScSla1-D3 = target: ScSla1-D3
# Procedure: as §1
# SpAbp1-D1 = target: SpAbp1-D1
# Procedure: as §1
# SpBbc1 = target: SpBbc1
# Procedure: as §1
# SpBzz1-D1 = target: SpBzz1-D1
# Procedure: as §1
binder,measurement,setting,value
KRKRFNLLLPKPYLT,SPOT peptide array binding signal intensity,SpBzz1-D2,≤ 0
same,SPOT peptide array binding signal intensity,SpCyk3,4
same,SPOT peptide array binding signal intensity,SpHof1,136
same,SPOT peptide array binding signal intensity,SpHof1-2,32.5
same,SPOT peptide array binding signal intensity,SpHof1-3,403
same,SPOT peptide array binding signal intensity,SpHse1,366
same,SPOT peptide array binding signal intensity,SpLsb1,3.75
same,SPOT peptide array binding signal intensity,SpLsb4,47
same,SPOT peptide array binding signal intensity,SpMyo1,2.5
same,SPOT peptide array binding signal intensity,SpNbp2,492
same,SPOT peptide array binding signal intensity,SpPex13,8.5
same,SPOT peptide array binding signal intensity,SpRvs167,12.7
same,SPOT peptide array binding signal intensity,SpSla1-D1-D2,3
same,SPOT peptide array binding signal intensity,SpSla1-D3,16.5
LASNSPPVYPKRIRH,SPOT peptide array binding signal intensity,AgAbp1,45
same,SPOT peptide array binding signal intensity,AgBbc1,18.2
same,SPOT peptide array binding signal intensity,AgBem1-D1,≤ 0
same,SPOT peptide array binding signal intensity,AgBzz1-D1,59
same,SPOT peptide array binding signal intensity,AgBzz1-D2,6
same,SPOT peptide array binding signal intensity,AgCyk3,≤ 0
same,SPOT peptide array binding signal intensity,AgFus1,≤ 0
same,SPOT peptide array binding signal intensity,AgHof1,≤ 0
same,SPOT peptide array binding signal intensity,AgHse1,3.5
same,SPOT peptide array binding signal intensity,AgLsb1,2.5
same,SPOT peptide array binding signal intensity,AgLsb4,196
same,SPOT peptide array binding signal intensity,AgMyo5,≤ 0
same,SPOT peptide array binding signal intensity,AgNbp2,≤ 0
same,SPOT peptide array binding signal intensity,AgRvs167,4.17
same,SPOT peptide array binding signal intensity,AgSho1,≤ 0
same,SPOT peptide array binding signal intensity,AgSla1-D1-D2,2
same,SPOT peptide array binding signal intensity,AgSla1-D3,≤ 0
same,SPOT peptide array binding signal intensity,CaAbp1-D1,93
same,SPOT peptide array binding signal intensity,CaAbp1-D2,47.5
same,SPOT peptide array binding signal intensity,CaBbc1,400
same,SPOT peptide array binding signal intensity,CaBem1-D1,6
same,SPOT peptide array binding signal intensity,CaBzz1-D1,165
same,SPOT peptide array binding signal intensity,CaBzz1-D2,44.8
same,SPOT peptide array binding signal intensity,CaCyk3,≤ 0
same,SPOT peptide array binding signal intensity,CaFus1,≤ 0
same,SPOT peptide array binding signal intensity,CaHof1,0.25
same,SPOT peptide array binding signal intensity,CaHse1,≤ 0
same,SPOT peptide array binding signal intensity,CaLsb1,≤ 0
same,SPOT peptide array binding signal intensity,CaLsb4,771
same,SPOT peptide array binding signal intensity,CaMyo5,≤ 0
same,SPOT peptide array binding signal intensity,CaNbp2,≤ 0
same,SPOT peptide array binding signal intensity,CaRvs167,4.17
same,SPOT peptide array binding signal intensity,CaRvs167-3,2.25
same,SPOT peptide array binding signal intensity,CaSho1,3
same,SPOT peptide array binding signal intensity,CaSla1-D1-D2,56
same,SPOT peptide array binding signal intensity,CaSla1-D3,≤ 0
same,SPOT peptide array binding signal intensity,ScAbp1,39.5
same,SPOT peptide array binding signal intensity,ScBbc1,16.8
same,SPOT peptide array binding signal intensity,ScBem1-D1,≤ 0
same,SPOT peptide array binding signal intensity,ScBzz1-D1,≤ 0
same,SPOT peptide array binding signal intensity,ScBzz1-D2,19
same,SPOT peptide array binding signal intensity,ScCyk3,1
same,SPOT peptide array binding signal intensity,ScFus1,≤ 0
same,SPOT peptide array binding signal intensity,ScHof1,0.75
same,SPOT peptide array binding signal intensity,ScHse1,≤ 0
same,SPOT peptide array binding signal intensity,ScLsb1,46.5
same,SPOT peptide array binding signal intensity,ScLsb2,10
same,SPOT peptide array binding signal intensity,ScLsb3,1560
same,SPOT peptide array binding signal intensity,ScLsb4,45.5
same,SPOT peptide array binding signal intensity,ScMyo3,≤ 0
same,SPOT peptide array binding signal intensity,ScMyo5,≤ 0
same,SPOT peptide array binding signal intensity,ScNbp2,≤ 0
same,SPOT peptide array binding signal intensity,ScPex13,56.5
same,SPOT peptide array binding signal intensity,ScRvs167,7.67
same,SPOT peptide array binding signal intensity,ScSho1,27.5
same,SPOT peptide array binding signal intensity,ScSla1-D1-D2,11
same,SPOT peptide array binding signal intensity,ScSla1-D3,≤ 0
same,SPOT peptide array binding signal intensity,SpAbp1-D1,18.5
same,SPOT peptide array binding signal intensity,SpBbc1,≤ 0
same,SPOT peptide array binding signal intensity,SpBzz1-D1,248
same,SPOT peptide array binding signal intensity,SpBzz1-D2,≤ 0
same,SPOT peptide array binding signal intensity,SpCyk3,≤ 0
same,SPOT peptide array binding signal intensity,SpHof1,1.5
same,SPOT peptide array binding signal intensity,SpHof1-2,1
same,SPOT peptide array binding signal intensity,SpHof1-3,2.75
same,SPOT peptide array binding signal intensity,SpHse1,≤ 0
same,SPOT peptide array binding signal intensity,SpLsb1,257
same,SPOT peptide array binding signal intensity,SpLsb4,1810
same,SPOT peptide array binding signal intensity,SpMyo1,≤ 0
same,SPOT peptide array binding signal intensity,SpNbp2,0.5
same,SPOT peptide array binding signal intensity,SpPex13,≤ 0
same,SPOT peptide array binding signal intensity,SpRvs167,3.5
same,SPOT peptide array binding signal intensity,SpSla1-D1-D2,≤ 0
same,SPOT peptide array binding signal intensity,SpSla1-D3,≤ 0
RRRDFGAPANKRPRR,SPOT peptide array binding signal intensity,AgAbp1,45
same,SPOT peptide array binding signal intensity,AgBbc1,223
same,SPOT peptide array binding signal intensity,AgBem1-D1,179
same,SPOT peptide array binding signal intensity,AgBzz1-D1,60
same,SPOT peptide array binding signal intensity,AgBzz1-D2,18
same,SPOT peptide array binding signal intensity,AgCyk3,5
same,SPOT peptide array binding signal intensity,AgFus1,374
same,SPOT peptide array binding signal intensity,AgHof1,57.5
same,SPOT peptide array binding signal intensity,AgHse1,156
same,SPOT peptide array binding signal intensity,AgLsb1,0.75
same,SPOT peptide array binding signal intensity,AgLsb4,56.5
same,SPOT peptide array binding signal intensity,AgMyo5,0.5
same,SPOT peptide array binding signal intensity,AgNbp2,39
same,SPOT peptide array binding signal intensity,AgRvs167,6
same,SPOT peptide array binding signal intensity,AgSho1,10
same,SPOT peptide array binding signal intensity,AgSla1-D1-D2,27.5
same,SPOT peptide array binding signal intensity,AgSla1-D3,4.75
same,SPOT peptide array binding signal intensity,CaAbp1-D1,106
same,SPOT peptide array binding signal intensity,CaAbp1-D2,126
same,SPOT peptide array binding signal intensity,CaBbc1,546
same,SPOT peptide array binding signal intensity,CaBem1-D1,52.5
same,SPOT peptide array binding signal intensity,CaBzz1-D1,116
same,SPOT peptide array binding signal intensity,CaBzz1-D2,124
same,SPOT peptide array binding signal intensity,CaCyk3,17
same,SPOT peptide array binding signal intensity,CaFus1,241
same,SPOT peptide array binding signal intensity,CaHof1,0.5
same,SPOT peptide array binding signal intensity,CaHse1,2.25
same,SPOT peptide array binding signal intensity,CaLsb1,≤ 0
same,SPOT peptide array binding signal intensity,CaLsb4,67.5
same,SPOT peptide array binding signal intensity,CaMyo5,2.25

# Source: the supplement of paper PMC4466140
